# Assay outcomes: PubChem, several laboratories
# CYP2C19 activ – human CYP2C19 activators, primary screen, biochemical, luminescence; Cytochrome P450 2C19 (Homo sapiens), P33261; recombinant CYP2C19, luciferin-H EGE luminescence; hits give high values; 0 = fully inhibited enzyme, 1 = untreated enzyme; activation factor at 5 µM; 96,000 tested, under 10 active; AID 1025, 2008;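 active means activation factor of at least 2 at 5 µM in the primary screen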;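 further: 0 = wells with 2.5 mM tranylcypromine and 1 = vehicle-only wells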
# Target sequence (P33261 whole entry, looked up): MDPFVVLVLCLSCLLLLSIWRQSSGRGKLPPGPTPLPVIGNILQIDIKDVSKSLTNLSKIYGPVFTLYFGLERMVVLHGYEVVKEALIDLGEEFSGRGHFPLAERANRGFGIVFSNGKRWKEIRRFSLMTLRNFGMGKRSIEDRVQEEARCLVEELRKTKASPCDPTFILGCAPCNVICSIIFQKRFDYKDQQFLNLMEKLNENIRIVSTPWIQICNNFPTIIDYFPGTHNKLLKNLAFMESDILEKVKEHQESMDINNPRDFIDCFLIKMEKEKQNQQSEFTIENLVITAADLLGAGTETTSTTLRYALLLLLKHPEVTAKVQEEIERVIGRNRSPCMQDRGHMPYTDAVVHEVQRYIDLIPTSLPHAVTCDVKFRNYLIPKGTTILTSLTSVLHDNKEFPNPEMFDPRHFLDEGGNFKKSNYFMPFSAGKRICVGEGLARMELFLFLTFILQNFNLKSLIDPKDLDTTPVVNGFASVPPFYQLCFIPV
# sEH inh – soluble epoxide hydrolase inhibitors, primary screen, biochemical, human sEH | Bifunctional epoxide hydrolase 2 (Homo sapiens), P34913 | recombinant human sEH enzymatic activity assay | inhibition, % at 2 µM | hit rate 0.34% among 91,000; in the data active means inhibition above about 80%
# CYP2C19 inhib – blockers of cytochrome P450 2C19 activity – biochemical, luminescence, ADME assay, primary screen | P33261 | CYP2C19 Supersomes, luciferin-H EGE luminescence, 30 min | inhibition, % at 5 µM | hit rate 21% among 96,000 | AID 778, 2007;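 active means CYP2C19 inhibition above a set limit at 5 µM in the primary screen, cut at about 50% in these data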;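 further: plate controls were negative control wells for no effect and 2.5 mM tranylcypromine positive control for full effect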
# sEH act – soluble epoxide hydrolase activators, primary screen, biochemical, human sEH. hit rate 0.04% among 91,000. AID 717, 2007. purified human sEH enzymatic activity, activator screen. activation, % at 2 µM. Bifunctional epoxide hydrolase 2 (Homo sapiens), P34913; in the data active means activation above about 37%
# CYP2C9 act – human CYP2C9 activators, primary screen, biochemical, luminescence; Cytochrome P450 2C9 (Homo sapiens), P11712; recombinant CYP2C9, luciferin-H conversion; hits give high values; factor 1 = untreated enzyme, 0 = blocked; activation factor at 5 µM; hit rate 1.4% among 96,000; AID 1024, 2008;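 active means activation factor of 2 or more for CYP2C9 at a 5 µM dose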;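 further: 0 = sulfaphenazole-blocked wells and 1 = vehicle-only wells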
# CYP2C9 inh – blockers of cytochrome P450 2C9 activity – biochemical, luminescence, ADME assay, primary screen | CYP2C9 Supersomes, luciferin-H conversion | inhibition, % at 5 µM | hit rate 20% among 96,000 | AID 777, 2007;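 active means blocking of liver enzyme CYP2C9 beyond about 50% at 5 µM, limit read from the data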
# * marks the source's active call; other numbers are inactive results; · = no result shown. Shown are actives, neighbours in structure and some others; about 27% of the full set was active somewhere.
SMILES,CYP2C19 activ,sEH inh,CYP2C19 inhib,sEH act,CYP2C9 act,CYP2C9 inh
COc1cccc(C2/C(=C(\O)c3ccc(OC)c(OC)c3)C(=O)C(=O)N2c2cc(C)on2)c1 (stereo unspecified),1.1,·,-13,·,1.1,-11
CCc1nc(NCCN2CCOCC2)c(C#N)c2c1CCCC2,0.3,5,69*,-2,0.9,10
CCC(=O)N1CCc2cc(S(=O)(=O)N3CCN(c4ccccn4)CC3)ccc21,0.8,9,19,-8,0.7,28
Cc1ccc2c(c1)c1c(n2CC2COC(C)(C)O2)C(=O)CCC1 (stereo unspecified),0.2,-7,76*,8,0.3,73*
CCOc1cccc2cc(C(=O)N3CCc4ccccc4C3)c(=O)oc12,0.3,-5,68*,6,2.5*,-146
Cc1ccc(C(=O)NCc2cccs2)cc1S(=O)(=O)N1CCCCC1,0.6,·,38,·,0.4,56*
O=c1cc(N2CCc3ccccc3C2)[nH]c(=O)n1Cc1ccc(F)cc1,·,-27,·,24,·,·
O=C(CSc1nnc(-c2cccnc2)o1)OC1CCCCC1,1,-28,-5,26,1.2,-19
COc1cccc(CN2CCN(S(=O)(=O)c3ccc(Br)cc3)CC2)c1,0.1,-15,86*,12,0.4,61*
COc1cc(NC(=O)Cn2nc(Cc3cccnc3)c3ccccc3c2=O)cc(OC)c1OC,0.5,-2,54*,0,0.4,62*
CCOC(=O)c1c(N)c(C#N)c2n1CCCCC2,0.1,-12,95*,14,0.7,34
COC(=O)c1cc(S(=O)(=O)N2CCC(C)CC2)ccc1F,0.1,0,88*,-4,0.7,33
CCCC1(C(=O)O)NC(c2ccc(OC)cc2O)C2C(=O)N(c3ccc(OC)cc3)C(=O)C21 (stereo unspecified),1,22,1,-21,1,-4
Cc1cccc(C)c1N1C(=O)c2ccccc2C1=O,0.5,3,54*,-4,0.8,15
COc1nc(N/N=C/c2ccccc2F)nc(N2CCCCC2)n1,0.9,-4,6,4,1,2
COc1ccc(C)cc1-n1nnnc1SCC1CCCCO1 (stereo unspecified),0,-18,100*,20,0.3,73*
Cc1cccc(NC(=O)CSc2nnc(CSc3nc(C)cc(C)n3)o2)c1,0.1,4,89*,-5,0.6,44
Cn1c(SCc2nc(-c3ccc(Cl)cc3)no2)nnc1-c1ccccc1,0.6,-5,37,6,1.2,-22
Clc1cccc(Cl)c1CON/C=N/c1ncnc2sccc12,0.8,58,16,-58,1,3
Cc1ccc(OCCn2c(CCCO)nc3ccccc32)cc1,0.4,-10,59*,11,0.7,28
Cc1cc(C)cc(OCC(=O)Nc2ccccc2N2CCCCC2)c1,1,-1,-1,-4,0.6,39
O=C(Nc1nccs1)c1csc2c1CCCC2,·,-5,·,5,·,·
c1ccc(N2CCN(c3nc(-c4ccccn4)nc4ccccc34)CC2)cc1,0.7,10,32,-10,0.4,59*
COc1cc2c(cc1OC)C(c1cc(OC)c(OC)c(OC)c1)NCC2 (stereo unspecified),·,-12,·,10,·,·
Cn1c(COc2ccccc2)nnc1SCC(=O)c1cccc([N+](=O)[O-])c1,0.9,-4,8,6,0.7,33
SMILES,CYP2C19 activ,sEH inh,CYP2C19 inhib,sEH act,CYP2C9 act,CYP2C9 inh
CC(=O)NC(C)C(=O)OCc1ccc(Cl)cc1Cl (stereo unspecified),0.4,-4,59*,6,2.7*,-168
c1ccc(CCc2nc(-c3cccnc3)no2)cc1,0.1,9,86*,-4,0.9,10
O=C(NC1CCCCC1)C(c1ccccc1)N(C(=O)c1cccs1)c1ccc2c(c1)OCO2 (stereo unspecified),0.9,6,9,-3,0.7,32
CC(C)CC(=O)Nc1cccc(-c2nc3ccccc3o2)c1,0.7,-3,29,3,0.3,74*
O=C(CCN1C(=O)c2ccccc2C1=O)Nc1ccccc1C(=O)N1CCOCC1,1.1,-13,-14,11,1.4,-42
COc1ccc(-c2[nH]ncc2/C=N\NS(=O)(=O)c2ccccc2)cc1OC,0.6,-3,43,1,0.3,71*
Cc1c2cc(O)c(=O)cc-2oc2cc(O)c(O)cc12,0.7,-11,25,13,0.2,82*
COc1ccc(NC(=O)c2ccco2)cc1NC(=O)c1c(F)c(F)c(OC)c(F)c1F,1,7,-2,-4,1,3
Cc1ccccc1-c1nc(Cc2ccccc2)no1,0.8,-12,17,15,0.9,9
O=C(CCc1ccccc1)NNC(=S)NC(=O)c1ccc(Cl)cc1,0.8,-4,20,6,0.6,43
O=C(NC(C(=O)N/N=C/c1c2ccccc2cc2ccccc12)c1n[nH]c(=O)c2ccccc12)c1ccccc1 (stereo unspecified),0.6,2,36,-5,0.6,43
CCOC(=O)Cn1c(=O)sc2ccccc21,0.5,4,47,-4,1,4
NC(=O)CN1CCOCCOCCN(CC(N)=O)CCOCC1,1.3,-5,-27,7,0.4,55*
NS(=O)(=O)c1ccc(CCNC(=O)CNC(=O)C2CCCCC2)cc1,0.9,·,8,·,0.9,14
COc1ccccc1N=c1oc2cc(O)ccc2cc1C(N)=O,0.9,3,9,-2,0.3,71*
CC(=O)Nc1ccc(-n2cnnn2)cc1,·,-5,·,6,·,·
CCn1c(=O)n(CC(=O)NC2CCCC(C)C2C)c(=O)c2ccccc21 (stereo unspecified),0.7,34,29,-34,1.1,-5
COc1ccccc1N1CCN(C(CNS(=O)(=O)c2cccs2)c2cccnc2)CC1 (stereo unspecified),0.4,-9,57*,10,0.9,14
O=C(O)c1ccc(S(=O)(=O)Nc2ccc(F)c(Cl)c2)cc1,1,-14,3,12,0.9,8
CNc1nc(Oc2ccc(=O)n(C)n2)nc(N2CCOCC2)n1,1.1,1,-10,0,1.1,-6
CCOC(=O)C1C(=O)OC(C)(C)C1C(C)C(=O)c1ccccc1 (stereo unspecified),0.3,11,73*,-11,0.7,28
N#CCC(=O)Nc1ncn(Cc2ccccc2Cl)n1,1,6,-1,-5,1.1,-6
CCOC(=O)C1CCN(C(=O)Nc2ccc3snnc3c2)CC1,0.5,44,51*,-42,0.7,28
